Values joined by “and” are separate entries in the source; they are usually repeats but may differ in a detail not shown here. Equal values may be shown once. Active and inactive are the calls of the source.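 How the source made its calls, unless noted: active means normalized viability below 100% at a tested concentration; inactive means the rest.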
Assays:
[1] = stimulators of nuclear beta-catenin in C2C12, primary screen, imaging, WNT3A-conditioned medium, mouse C2C12, NPC library (AID 1117326; in the data active means nuclear beta-catenin stimulation mostly above about 4.2%, no sharp cut-off; inactive means mostly below about 10%); conditions: stronger effect = higher value
[2] = stimulators of insulin release from INS-1E, primary screen, cell-based, 5 mM glucose, NPC library (AID 1117329;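 active means compound raises insulin release from rat beta cells at 5 mM glucose, no numeric limit stated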); conditions: rat INS-1E insulin secretion, at 10 µM, stronger effect = higher value
[3] = growth inhibition of GSK3B-pretreated HCT116 cells – cell-based, CellTiter-Glo, 0.2 to 20 µM (AID 1117336;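 active means compounds lowering colon cancer cell viability after pretreatment blocking the GSK3B kinase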); conditions: HCT116 viability after GSK3B inhibitor, at 20 µM, stronger effect = higher value
[4] = inhibition of endothelial tube formation, primary screen, imaging, VEGF stimulated, CD31 staining, tube area, NPC library (AID 1117340;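 active means compound that reduces growth-factor-driven endothelial tube area in a mixed cell culture, no cutoff stated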); conditions: VEGF-stimulated ADSC/ECFC co-culture, at 10 µM, stronger effect = higher value
[5] = glucagon-like peptide 1 release enhancers, primary assay, NCI-H716 cell line, NPC library (AID 1117341;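 active means compound raises GLP1 secretion from the human gut endocrine cells, with no numeric limit stated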); conditions: NCI-H716 cells, at 10 µM, stronger effect = higher value
[6] = HCT116 colon cancer cell growth inhibition, primary screen, CellTiter-Glo luminescence, NPC library (AID 1117342;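 active means compounds that lower survival of HCT116 colon cancer cells in the luminescence readout, no numeric limit stated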); conditions: at 20 µM (top of the series)
[7] = CellTiter-Glo luminescent readout of SW480 viability loss, NPC library primary (AID 1117343;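 active means compounds that lower viability of the colon cancer cells in the luminescence readout, with no numeric limit stated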); conditions: CellTiter-Glo luminescence; at 20 µM (top of the series) unless noted
[8] = decreased DLD-1 cellular survival, CellTiter-Glo luminescent readout, NPC compound collection, primary HTS (AID 1117346;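 active means compounds that lower survival of DLD-1 colon cancer cells in the luminescence readout, no cutoff given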); conditions: DLD-1 viability, CellTiter-Glo luminescence; at 20 µM (top of the series)
[9] = differential killing of epithelial or mesenchymal cells, primary screen, imaging, PC-3E GFP, TEM4-18 mCherry, co-culture (AID 1345086;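 active means compounds killing one labelled cell type while sparing the other, by normalised counts and ratio limits, not self-fluorescent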;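 on all read-outs here: cells exposed to compound for 72 h before imaging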;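 on red/green cell ratio (normalised): normalised mesenchymal count divided by normalised epithelial count so high means epithelial killing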); conditions: imaging cell counts, at 1 µM; for red/green cell ratio (normalised): actives lie on both sides, counts scaled to control wells, 1 = unselective
[10] = sensitizers of A549 cells to miR-34 induction, primary screen, imaging, A549 dox-inducible miR-34, nuclei and caspase counts (AID 1347080;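 active means compounds whose cell count with miR-34 switched on is under 0.7 times the count with it off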); conditions: A549 miR-34 inducible, Hoechst nuclei count, 48 h
[11] = survival rescue of mitochondrial mutant cells in low glucose, primary screen, MELAS cybrids, Rieske KO mouse fibroblasts, CellTiter-Glo (AID 1508586;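 active means mean z-score across replicates of 1.96 or higher in either the MELAS or the Rieske mutant cell line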;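 further: z relative to plate mean and SD of compound and empty wells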)
[12] = ovarian cancer cell viability with rucaparib, profiling panel, oncology-focused library, rucaparib conditional (AID 1508598); conditions: patient-derived ovarian cancer cells, CellTiter-Glo viability, 144 h, stronger effect = lower value
[13] = target: NAD(+) hydrolase SARM1 (Homo sapiens) (UniProt Q6SZW1); experiment: SARM1 TIR NADase inhibitors, cell lysate, NAD-Glo luminescence (AID 1508614;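 active means compound whose remaining NAD level is above about 45 nM, limit read from the data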); conditions: SAM-TIR HEK293T lysate NADase, at 1 µM, stronger effect = higher value
Sequence of NAD(+) hydrolase SARM1 (Homo sapiens) (Q6SZW1 whole entry, looked up): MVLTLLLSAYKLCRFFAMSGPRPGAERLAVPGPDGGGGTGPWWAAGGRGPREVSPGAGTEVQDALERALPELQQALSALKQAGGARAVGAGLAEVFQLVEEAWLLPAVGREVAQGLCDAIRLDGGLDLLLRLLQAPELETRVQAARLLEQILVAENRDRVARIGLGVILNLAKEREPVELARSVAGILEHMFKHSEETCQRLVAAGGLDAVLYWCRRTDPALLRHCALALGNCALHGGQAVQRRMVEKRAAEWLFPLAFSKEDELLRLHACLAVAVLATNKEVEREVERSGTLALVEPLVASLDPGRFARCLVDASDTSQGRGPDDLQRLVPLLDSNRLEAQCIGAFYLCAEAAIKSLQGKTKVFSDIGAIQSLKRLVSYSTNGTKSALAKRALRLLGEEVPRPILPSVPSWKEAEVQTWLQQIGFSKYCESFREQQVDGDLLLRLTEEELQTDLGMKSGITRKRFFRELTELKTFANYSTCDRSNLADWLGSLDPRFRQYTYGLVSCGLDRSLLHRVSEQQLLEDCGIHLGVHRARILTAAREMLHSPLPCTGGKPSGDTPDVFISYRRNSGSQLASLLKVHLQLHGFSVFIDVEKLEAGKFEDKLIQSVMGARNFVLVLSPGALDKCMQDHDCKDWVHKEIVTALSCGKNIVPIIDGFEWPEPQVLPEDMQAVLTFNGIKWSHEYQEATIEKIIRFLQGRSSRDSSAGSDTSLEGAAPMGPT

[14] = hESC survival regulators, cell-based (AID 493140; call rule not given here;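 further: cells exposed to compounds for four days before counting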); conditions: human embryonic stem cell survival screen; stronger effect = higher value
[15] = liver-stage malaria parasite growth inhibition, primary screen, cell-based, HepG2, luciferase luminescence, HepG2 viability (AID 624349; in the data active means parasite load remaining mostly below about 12%, no sharp cut-off; inactive means mostly above about 10%;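 further: 100% = mean of DMSO negative control wells on the same plate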); conditions: P. berghei liver stage in HepG2, luciferase luminescence, concentration not given here; parasite load remaining: stronger effect = lower value; viability: measured here: HepG2 viability without parasites
[16] = measured here: epithelial PC-3E GFP cell survival
[17] = measured here: mesenchymal TEM4-18 mCherry cell survival
[18] = stronger effect = lower value, cell number ratio, induced over uninduced
[19] = measured here: relative caspase fold change +Dox/-Dox
[20] = measured here: total cells with miR-34 induction, stronger effect = lower value
[21] = measured here: total cells without miR-34 induction
[22] = MELAS cybrid survival, CellTiter-Glo 48 h, stronger effect = higher value
[23] = Rieske KO mouse fibroblast survival, CellTiter-Glo 72 h

In the case of `Cc1nc(Nc2ncc(C(=O)Nc3c(C)cccc3Cl)s2)cc(N2CCN(CCO)CC2)n1`, the nuclear beta-catenin stimulation ([1]; at 10 µM) is reported as 69.4% (active), the nuclear beta-catenin stimulation ([1]; stimulation, at 2 µM) is reported as 65.2% and the insulin secretion stimulation [2] is reported as -0.7% (inactive). The viability decrease [3] was -182% (inactive), the tube area decrease [4] was 62.2% (active) and the GLP1 secretion stimulation [5] was 2.2% (inactive). For the same compound, the inhibition of viability [6] was 69.7% (active), the viability decrease (inhibition) [7] was 87.2% (active) and the viability decrease (inhibition) [8] was 100% (active). For the same compound, the red/green cell ratio (normalised) [9] was 1.54 (inactive), the normalised cell number [9, 16] was 0.38 and the normalised cell number [9, 17] was 0.58. The fold change [10, 18] was 0.896 (inactive) and 0.9 (inactive), the fold change [10, 19] was 0.654 and 0.731 and the cell count [10, 20] was 470 and 582. The cell count [10, 21] was 524 and 647, the z-score [11, 22] was 4.95 (active) and the z-score [11, 23] was -1.77. The viability ([12]; at 0.000305 µM, OCI-C5x cells, with rucaparib 10 µM, 100% = cells with rucaparib alone) was 102% (inactive), the viability ([12]; at 0.000305 µM, OCI-C5x cells, without rucaparib) was 117% (inactive) and the viability ([12]; at 0.000305 µM, OCI-P5x cells, with rucaparib 20 µM, 100% = cells with rucaparib alone) was 103% (inactive). For the same compound, the viability ([12]; at 0.000305 µM, OCI-P5x cells, without rucaparib) was 98.9% (active), the viability ([12]; at 0.00122 µM, OCI-C5x cells, with rucaparib 10 µM, 100% = cells with rucaparib alone) was 99.9% (active) and the viability ([12]; at 0.00122 µM, OCI-C5x cells, without rucaparib) was 114% (inactive). For the same compound, the viability ([12]; at 0.00122 µM, OCI-P5x cells, with rucaparib 20 µM, 100% = cells with rucaparib alone) was 54.8% (active), the viability ([12]; at 0.00122 µM, OCI-P5x cells, without rucaparib) was 97.2% (active) and the viability ([12]; at 0.00488 µM, OCI-C5x cells, with rucaparib 10 µM, 100% = cells with rucaparib alone) was 107% (inactive). The viability ([12]; at 0.00488 µM, OCI-C5x cells, without rucaparib) was 108% (inactive), the viability ([12]; at 0.00488 µM, OCI-P5x cells, with rucaparib 20 µM, 100% = cells with rucaparib alone) was 52.6% (active) and the viability ([12]; at 0.00488 µM, OCI-P5x cells, without rucaparib) was 81.3% (active). The viability ([12]; at 0.0195 µM, OCI-C5x cells, with rucaparib 10 µM, 100% = cells with rucaparib alone) was 77.4% (active), the viability ([12]; at 0.0195 µM, OCI-C5x cells, without rucaparib) was 87.9% (active) and the viability ([12]; at 0.0195 µM, OCI-P5x cells, with rucaparib 20 µM, 100% = cells with rucaparib alone) was 27.3% (active). The viability ([12]; at 0.0195 µM, OCI-P5x cells, without rucaparib) was 53.6% (active), the viability ([12]; at 0.0781 µM, OCI-C5x cells, with rucaparib 10 µM, 100% = cells with rucaparib alone) was 68.4% (active) and the viability ([12]; at 0.0781 µM, OCI-C5x cells, without rucaparib) was 72.4% (active). The viability ([12]; at 0.0781 µM, OCI-P5x cells, with rucaparib 20 µM, 100% = cells with rucaparib alone) was 17% (active), the viability ([12]; at 0.0781 µM, OCI-P5x cells, without rucaparib) was 31.8% (active) and the viability ([12]; at 0.313 µM, OCI-C5x cells, with rucaparib 10 µM, 100% = cells with rucaparib alone) was 69.2% (active). For the same compound, the viability ([12]; at 0.313 µM, OCI-C5x cells, without rucaparib) was 71.6% (active), the viability ([12]; at 0.313 µM, OCI-P5x cells, with rucaparib 20 µM, 100% = cells with rucaparib alone) was 17% (active) and the viability ([12]; at 0.313 µM, OCI-P5x cells, without rucaparib) was 28.4% (active). For the same compound, the viability ([12]; at 1.25 µM, OCI-C5x cells, with rucaparib 10 µM, 100% = cells with rucaparib alone) was 66.7% (active), the viability ([12]; at 1.25 µM, OCI-C5x cells, without rucaparib) was 71.4% (active) and the viability ([12]; at 1.25 µM, OCI-P5x cells, with rucaparib 20 µM, 100% = cells with rucaparib alone) was 16.6% (active). The viability ([12]; at 1.25 µM, OCI-P5x cells, without rucaparib) was 24.3% (active), the viability ([12]; at 5 µM, OCI-C5x cells, with rucaparib 10 µM, 100% = cells with rucaparib alone) was 44.6% (active) and the viability ([12]; at 5 µM, OCI-C5x cells, without rucaparib) was 51.1% (active). The viability ([12]; at 5 µM, OCI-P5x cells, with rucaparib 20 µM, 100% = cells with rucaparib alone) was 2.14% (active), the viability ([12]; at 5 µM, OCI-P5x cells, without rucaparib) was 10.5% (active) and the remaining NAD [13] was 10 nM (inactive).

For `OC(CCN1CCCCC1)(c1ccccc1)C1CC2C=CC1C2` (stereo unspecified), the survival [14] was 9.67 (inactive), the parasite load remaining [15] was 61.4% (inactive) and 36.1% (inactive) and the viability [15] was 78.3% and 106%. The nuclear beta-catenin stimulation ([1]; at 10 µM) was 0.3% (inactive), the nuclear beta-catenin stimulation ([1]; stimulation, at 2 µM) was -0.7% and the insulin secretion stimulation [2] was 4.5% (inactive). The viability decrease [3] was -65.7% (inactive), the tube area decrease [4] was 1.4% (inactive) and the GLP1 secretion stimulation [5] was -4% (inactive). The inhibition of viability [6] was 36.4% (inactive), the viability decrease (inhibition) [7] was 39.6% (inactive) and the viability decrease (inhibition) [8] was 2.7% (inactive). For the same compound, the red/green cell ratio (normalised) [9] was 0.98 (inactive), the normalised cell number [9, 16] was 0.85 and the normalised cell number [9, 17] was 0.83. The fold change [10, 18] was 1.01 (inactive) and 0.963 (inactive) and 0.83 (inactive), the fold change [10, 19] was 1.73 and 0.774 and 4.12 and the cell count [10, 20] was 10100 and 7400 and 10600. The cell count [10, 21] was 9960 and 7680 and 12700, the z-score [11, 22] was -0.399 (inactive) and the z-score [11, 23] was 0.122. The remaining NAD [13] was 10 nM (inactive).

With `C[C@H]1[C@H](NC(=O)/C(=N/OC(C)(C)C(=O)O)c2csc(N)n2)C(=O)N1S(=O)(=O)O` (stereo in doubt) the nuclear beta-catenin stimulation ([1]; at 10 µM) was 5% (inactive), the nuclear beta-catenin stimulation ([1]; stimulation, at 2 µM) was -0.4% and the insulin secretion stimulation [2] was 0.1% (inactive). For the same compound, the viability decrease [3] was -16.4% (inactive), the tube area decrease [4] was 11.9% (inactive) and the GLP1 secretion stimulation [5] was -1.9% (inactive). For the same compound, the inhibition of viability [6] was 0.97% (inactive), the viability decrease (inhibition) [7] was 25.1% (inactive) and the viability decrease (inhibition) [8] was -11.3% (inactive). For the same compound, the red/green cell ratio (normalised) [9] was 1.32 (inactive), the normalised cell number [9, 16] was 0.82 and the normalised cell number [9, 17] was 1.08.

With `COc1ccc2[nH]c(S(=O)Cc3ncc(C)c(OC)c3C)nc2n1` (stereo unspecified) the parasite load remaining [15] was 0.57% (active), the viability [15] was 93% and the nuclear beta-catenin stimulation ([1]; at 10 µM) was 5.2% (inactive). The nuclear beta-catenin stimulation ([1]; stimulation, at 2 µM) was -0.9%, the insulin secretion stimulation [2] was 4.2% (inactive) and the viability decrease [3] was 16.5% (inactive). The tube area decrease [4] was 14.1% (inactive), the GLP1 secretion stimulation [5] was 4.6% (inactive) and the inhibition of viability [6] was 4.9% (inactive). For the same compound, the viability decrease (inhibition) [7] was -1.6% (inactive), the viability decrease (inhibition) [8] was 4.3% (inactive) and the red/green cell ratio (normalised) [9] was 1.06 (inactive). For the same compound, the normalised cell number [9, 16] was 1.01, the normalised cell number [9, 17] was 1.07 and the fold change [10, 18] was 0.835 (inactive). It also gave a fold change [10, 19] of 1.32, a cell count [10, 20] of 8340 and a cell count [10, 21] of 9990. For the same compound, the z-score [11, 22] was 1.95 (inactive) and 1.02, the z-score [11, 23] was 0.213 and 2.3 and the remaining NAD [13] was 77 nM (active).

— PubChem BioAssay
